Like-named read-outs stand apart in the source and are kept apart here.
Key:
Design in all cases: species or system human, MV4-11 + K-562 + COLO205 + SK-N-BE2 + OVCAR-8
ACVR1B = settings: read-out: apparent Kd, compound concentrations: 100 nM and 1000 nM (sheet 'Samples'), n = 1
ACVR1 = settings: read-out: apparent Kd, compound concentrations: 100 nM and 1000 nM (sheet 'Samples'), n = 1
BTK = settings: read-out: apparent Kd, compound concentrations: 100 nM and 1000 nM (sheet 'Samples'), n = 1
CSK = settings: read-out: apparent Kd, compound concentrations: 100 nM and 1000 nM (sheet 'Samples'), n = 1
DDR1 = settings: read-out: apparent Kd, n = 1
FRK = settings: read-out: apparent Kd, compound concentrations: 100 nM and 1000 nM (sheet 'Samples'), n = 1
LYN = settings: read-out: apparent Kd, compound concentrations: 100 nM and 1000 nM (sheet 'Samples'), n = 1
SIK2 = settings: read-out: apparent Kd, compound concentrations: 100 nM and 1000 nM (sheet 'Samples'), n = 1
SRC = settings: read-out: apparent Kd, compound concentrations: 100 nM and 1000 nM (sheet 'Samples'), n = 1
ZAK = settings: read-out: apparent Kd, compound concentrations: 100 nM and 1000 nM (sheet 'Samples'), n = 1
EGFR = settings: read-out: apparent Kd, n = 1
FLT3 = settings: read-out: apparent Kd, n = 1
DYRK1A = settings: read-out: apparent Kd; compound concentrations: 100 nM and 1000 nM (sheet 'Samples'), CATDS: 0.43183776325706602; n = 1
AKT2 = settings: read-out: apparent Kd, compound concentrations: 100 nM and 1000 nM (sheet 'Samples'), n = 1
AURKB = settings: read-out: apparent Kd; compound concentrations: 100 nM and 1000 nM (sheet 'Samples'), CATDS: 2.12373497583834E-2; n = 1
EPHA1 = settings: read-out: apparent Kd; compound concentrations: 100 nM and 1000 nM (sheet 'Samples'), CATDS: 3.01720788002969E-2; n = 1
TNK2 = settings: read-out: apparent Kd, compound concentrations: 100 nM and 1000 nM (sheet 'Samples'), n = 1
[1] = compound concentrations:100 nM and 1000 nM (sheet 'Samples')

With `Cc1ccc(O)cc1Nc1ccnc2cc(-c3ccc(CN4CCCCC4)o3)ccc12` [GW557777X] the potency estimated from few doses (ACVR1B; CATDS: 2.3041961266034101E-2) was 60.3 nM, the potency estimated from few doses (ACVR1; CATDS: 2.9506962076646302E-2) was 25.6 nM and the potency estimated from few doses (BTK; CATDS: 1.36078174892899E-2) was 960 nM. It also gave a potency estimated from few doses (CSK; CATDS: 1.5702412967624198E-2) of 358 nM, a potency estimated from few doses (DDR1; compound concentrations: 100 nM and 1000 nM (sheet 'Samples'), CATDS: 1.3388843859825601E-2) of 1100 nM and a potency estimated from few doses (FRK; CATDS: 4.1928462897336198E-2) of 9.28 nM. The potency estimated from few doses (LYN; CATDS: 1.9191353458574801E-2) was 128 nM, the potency estimated from few doses (SIK2; CATDS: 1.7387307110144301E-2) was 205 nM and the potency estimated from few doses (SRC; CATDS: 2.30493923024673E-2) was 60.3 nM. It also gave a potency estimated from few doses (ZAK; CATDS: 1.4248568360294899E-2) of 672 nM.
In the case of `CS(=O)(=O)Cc1ccc(Nc2nccc(-c3c(-c4cccc(NC(=O)C5CCCCC5)c4)nn4ncccc34)n2)cc1` [GSK350559A], the potency estimated from few doses (DDR1; [1]) is reported as 401 nM, the potency estimated from few doses (EGFR; [1]) is reported as 1890 nM and the potency estimated from few doses (FLT3; [1]) is reported as 660 nM.
`NC1=NC(=O)/C(=C/c2ccc3ncccc3c2)S1` [RO4569139-000] was tested, and the potency estimated from few doses (DYRK1A) was 39.3 nM.
`CS(=O)(=O)CCNCc1ccc(-c2ccc3ncnc(Nc4ccc(OCc5cccc(F)c5)c(C(F)(F)F)c4)c3c2)o1` [GW576484X] showed a potency estimated from few doses (AKT2; CATDS: 4.5987801057845099E-2) of 2420 nM and a potency estimated from few doses (EGFR; compound concentrations: 100 nM and 1000 nM (sheet 'Samples'), CATDS: 4.6980711652152798E-2) of 2290 nM.
With `Cl.Cl.Cl.c1ccc(Oc2ccc(Nc3ccnc4cc(-c5ccc(CN6CCNCC6)o5)ccc34)cc2)nc1.c1ccc(Oc2ccc(Nc3ccnc4cc(-c5ccc(CN6CCNCC6)o5)ccc34)cc2)nc1` [GW567142A] the potency estimated from few doses (AKT2; CATDS: 1.7589072796327002E-2) was 1790 nM, the potency estimated from few doses (AURKB) was 952 nM and the potency estimated from few doses (BTK; CATDS: 2.14657129362281E-2) was 922 nM. For the same molecule, the potency estimated from few doses (EGFR; compound concentrations: 100 nM and 1000 nM (sheet 'Samples'), CATDS: 4.6801095990659902E-2) was 143 nM, the potency estimated from few doses (EPHA1) was 372 nM and the potency estimated from few doses (FLT3; compound concentrations: 100 nM and 1000 nM (sheet 'Samples'), CATDS: 3.3367464965841198E-2) was 294 nM. The potency estimated from few doses (FRK; CATDS: 2.55518807835587E-2) was 566 nM, the potency estimated from few doses (LYN; CATDS: 2.5031582152460801E-2) was 598 nM and the potency estimated from few doses (SRC; CATDS: 6.9151530133692504E-2) was 70.8 nM. For the same molecule, the potency estimated from few doses (TNK2; CATDS: 8.9201711222799504E-2) was 47.3 nM and the potency estimated from few doses (ZAK; CATDS: 2.00291787525065E-2) was 1140 nM.
`NC(=O)c1cccc(Nc2nccc(Nc3cccc4[nH]ncc34)n2)c1` [GW782612X] was tested, and the potency estimated from few doses (ACVR1B; CATDS: 5.6390113546044701E-2) was 401 nM, the potency estimated from few doses (ACVR1; CATDS: 0.10376431199902) was 122 nM and the potency estimated from few doses (FRK; CATDS: 5.5821190853221701E-2) was 411 nM.
Molecule `CC(C)c1nc(-c2cccc(NS(=O)(=O)c3ccccc3)c2)c(-c2ccnc(Nc3ccc4c(c3)CN(C)CC4)n2)s1` [GSK1649598A] has a potency estimated from few doses (ACVR1B; CATDS: 1.6553743316138101E-2) of 628 nM, a potency estimated from few doses (ACVR1; CATDS: 1.3619919375172601E-2) of 1250 nM and a potency estimated from few doses (BTK; CATDS: 1.37109395342906E-2) of 1210 nM. For the same molecule, the potency estimated from few doses (CSK; CATDS: 1.8899514592430999E-2) was 433 nM, the potency estimated from few doses (DDR1; compound concentrations: 100 nM and 1000 nM (sheet 'Samples'), CATDS: 1.30172526981645E-2) was 1520 nM and the potency estimated from few doses (EGFR; compound concentrations: 100 nM and 1000 nM (sheet 'Samples'), CATDS: 2.2005426873151199E-2) was 298 nM. For the same molecule, the potency estimated from few doses (FRK; CATDS: 2.08537323275855E-2) was 338 nM, the potency estimated from few doses (LYN; CATDS: 2.0380924471609701E-2) was 358 nM and the potency estimated from few doses (SIK2; CATDS: 1.6344481967555599E-2) was 653 nM. For the same molecule, the potency estimated from few doses (SRC; CATDS: 1.45663528778369E-2) was 960 nM, the potency estimated from few doses (TNK2; CATDS: 1.5113768238236E-2) was 842 nM and the potency estimated from few doses (ZAK; CATDS: 1.7977927791487699E-2) was 495 nM.

Reference: PMC11062922 (Nature Chemical Biology, 2023)
